From ChEMBL document CHEMBL1961873, “Compounds: GSK PKIS; Assays: Nanosyn kinase panel” (2012)

Tests used:
[1] = molecular target: Serine/threonine-protein kinase MRCK alpha (Homo sapiens) (UniProt Q5VT25); conditions: at 0.1 µM
[2] = molecular target: Serine/threonine-protein kinase MRCK alpha (Homo sapiens) (UniProt Q5VT25); conditions: at 1 µM
[3] = molecular target: Serine/threonine-protein kinase MRCK beta (Homo sapiens) (UniProt Q9Y5S2); conditions: at 0.1 µM
[4] = molecular target: Serine/threonine-protein kinase MRCK beta (Homo sapiens) (UniProt Q9Y5S2); conditions: at 1 µM
[5] = molecular target: Ribosomal protein S6 kinase alpha-5 (Homo sapiens) (UniProt O75582); conditions: at 0.1 µM
Chain of Ribosomal protein S6 kinase alpha-5 (Homo sapiens) (O75582 whole entry, looked up): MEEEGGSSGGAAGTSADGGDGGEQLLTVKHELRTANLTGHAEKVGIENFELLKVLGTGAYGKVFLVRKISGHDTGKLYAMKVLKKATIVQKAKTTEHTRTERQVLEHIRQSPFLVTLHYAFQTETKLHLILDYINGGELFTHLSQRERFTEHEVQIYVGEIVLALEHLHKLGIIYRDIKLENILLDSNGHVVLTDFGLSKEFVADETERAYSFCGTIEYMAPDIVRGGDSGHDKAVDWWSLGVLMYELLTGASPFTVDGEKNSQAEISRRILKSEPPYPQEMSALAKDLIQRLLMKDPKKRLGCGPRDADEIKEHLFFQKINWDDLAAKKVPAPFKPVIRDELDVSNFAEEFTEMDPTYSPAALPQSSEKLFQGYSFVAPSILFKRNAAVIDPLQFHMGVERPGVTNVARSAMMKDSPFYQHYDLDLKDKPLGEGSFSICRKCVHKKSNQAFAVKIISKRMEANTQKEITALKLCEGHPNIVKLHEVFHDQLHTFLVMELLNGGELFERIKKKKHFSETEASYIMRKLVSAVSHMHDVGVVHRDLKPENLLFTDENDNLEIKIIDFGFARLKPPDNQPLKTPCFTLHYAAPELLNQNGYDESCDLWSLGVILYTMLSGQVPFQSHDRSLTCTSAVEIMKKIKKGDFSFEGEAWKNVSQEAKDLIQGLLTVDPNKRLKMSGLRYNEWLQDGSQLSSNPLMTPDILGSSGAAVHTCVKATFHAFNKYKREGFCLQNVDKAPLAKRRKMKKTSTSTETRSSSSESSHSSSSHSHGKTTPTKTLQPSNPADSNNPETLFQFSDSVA

[6] = molecular target: Ribosomal protein S6 kinase alpha-5 (Homo sapiens) (UniProt O75582); conditions: at 1 µM
[7] = molecular target: Ribosomal protein S6 kinase alpha-4 (Homo sapiens) (UniProt O75676); conditions: at 0.1 µM
[8] = molecular target: Ribosomal protein S6 kinase alpha-4 (Homo sapiens) (UniProt O75676); conditions: at 1 µM
[9] = molecular target: Ribosomal protein S6 kinase beta-1 (Homo sapiens) (UniProt P23443); conditions: at 0.1 µM
Chain of Ribosomal protein S6 kinase beta-1 (Homo sapiens) (P23443 whole entry, looked up): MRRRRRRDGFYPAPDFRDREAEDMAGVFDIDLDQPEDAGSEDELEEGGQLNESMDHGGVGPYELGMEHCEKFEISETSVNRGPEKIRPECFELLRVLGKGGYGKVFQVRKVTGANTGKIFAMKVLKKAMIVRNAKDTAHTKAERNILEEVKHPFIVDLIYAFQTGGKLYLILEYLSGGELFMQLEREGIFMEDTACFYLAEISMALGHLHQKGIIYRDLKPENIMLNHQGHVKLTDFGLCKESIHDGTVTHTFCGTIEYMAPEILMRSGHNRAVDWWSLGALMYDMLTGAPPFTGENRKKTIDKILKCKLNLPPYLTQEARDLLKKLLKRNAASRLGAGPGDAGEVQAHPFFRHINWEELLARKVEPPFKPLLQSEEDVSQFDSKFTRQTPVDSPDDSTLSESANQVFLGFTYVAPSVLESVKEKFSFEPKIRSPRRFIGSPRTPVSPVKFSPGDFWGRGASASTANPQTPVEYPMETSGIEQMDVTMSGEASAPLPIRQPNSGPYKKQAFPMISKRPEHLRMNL

[10] = molecular target: Ribosomal protein S6 kinase beta-1 (Homo sapiens) (UniProt P23443); conditions: at 1 µM
[11] = molecular target: T1, 3-phosphoinositide-dependent protein kinase 1 (Homo sapiens) (UniProt O15530); conditions: at 0.1 µM;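 also: values are mean inhibition of PDK1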
T1 sequence (whole entry): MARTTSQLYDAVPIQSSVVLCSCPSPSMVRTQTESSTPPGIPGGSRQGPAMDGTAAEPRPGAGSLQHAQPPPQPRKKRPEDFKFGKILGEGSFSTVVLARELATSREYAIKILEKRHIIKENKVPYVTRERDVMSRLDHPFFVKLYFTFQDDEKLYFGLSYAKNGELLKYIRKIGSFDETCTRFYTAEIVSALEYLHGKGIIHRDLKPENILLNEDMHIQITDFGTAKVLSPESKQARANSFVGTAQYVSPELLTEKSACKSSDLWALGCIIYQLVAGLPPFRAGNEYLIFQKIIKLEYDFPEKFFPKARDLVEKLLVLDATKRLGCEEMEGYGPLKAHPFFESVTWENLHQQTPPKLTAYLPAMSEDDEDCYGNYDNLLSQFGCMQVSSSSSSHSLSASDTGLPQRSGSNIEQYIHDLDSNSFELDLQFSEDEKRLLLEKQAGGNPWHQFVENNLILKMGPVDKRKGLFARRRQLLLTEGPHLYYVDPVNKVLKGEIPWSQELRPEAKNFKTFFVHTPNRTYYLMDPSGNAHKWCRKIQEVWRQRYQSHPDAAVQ

[12] = molecular target: cAMP-dependent protein kinase catalytic subunit alpha (Homo sapiens) (UniProt P17612); conditions: at 0.1 µM
[13] = molecular target: cAMP-dependent protein kinase catalytic subunit alpha (Homo sapiens) (UniProt P17612); conditions: at 1 µM
[14] = molecular target: Protein kinase C alpha type (Homo sapiens) (UniProt P17252); conditions: at 0.1 µM
[15] = molecular target: Protein kinase C alpha type (Homo sapiens) (UniProt P17252); conditions: at 1 µM
[16] = molecular target: Protein kinase C beta type (Homo sapiens) (UniProt P05771); conditions: at 0.1 µM
Chain of Protein kinase C beta type (Homo sapiens) (P05771 2-671 limits assumed): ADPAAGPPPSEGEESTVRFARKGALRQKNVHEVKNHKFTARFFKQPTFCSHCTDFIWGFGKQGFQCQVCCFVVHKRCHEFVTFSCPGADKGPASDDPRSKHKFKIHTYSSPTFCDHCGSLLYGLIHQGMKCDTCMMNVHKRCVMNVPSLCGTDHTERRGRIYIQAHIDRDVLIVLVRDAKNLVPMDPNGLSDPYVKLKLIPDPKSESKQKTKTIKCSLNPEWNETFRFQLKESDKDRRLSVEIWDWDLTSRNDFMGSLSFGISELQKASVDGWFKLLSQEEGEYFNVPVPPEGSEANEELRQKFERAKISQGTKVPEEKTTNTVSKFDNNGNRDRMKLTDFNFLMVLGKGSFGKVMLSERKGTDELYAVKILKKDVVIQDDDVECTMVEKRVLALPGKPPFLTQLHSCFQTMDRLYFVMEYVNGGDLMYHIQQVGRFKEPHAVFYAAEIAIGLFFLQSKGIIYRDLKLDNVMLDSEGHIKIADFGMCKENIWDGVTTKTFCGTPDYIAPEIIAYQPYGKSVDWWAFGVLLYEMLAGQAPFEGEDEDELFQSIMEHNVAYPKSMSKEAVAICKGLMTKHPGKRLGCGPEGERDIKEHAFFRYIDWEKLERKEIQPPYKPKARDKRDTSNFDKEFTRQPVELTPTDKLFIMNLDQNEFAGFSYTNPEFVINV

[17] = molecular target: Protein kinase C beta type (Homo sapiens) (UniProt P05771); conditions: at 1 µM
[18] = molecular target: Protein kinase C eta type (Homo sapiens) (UniProt P24723); conditions: at 0.1 µM
Chain of Protein kinase C eta type (Homo sapiens) (P24723 whole entry): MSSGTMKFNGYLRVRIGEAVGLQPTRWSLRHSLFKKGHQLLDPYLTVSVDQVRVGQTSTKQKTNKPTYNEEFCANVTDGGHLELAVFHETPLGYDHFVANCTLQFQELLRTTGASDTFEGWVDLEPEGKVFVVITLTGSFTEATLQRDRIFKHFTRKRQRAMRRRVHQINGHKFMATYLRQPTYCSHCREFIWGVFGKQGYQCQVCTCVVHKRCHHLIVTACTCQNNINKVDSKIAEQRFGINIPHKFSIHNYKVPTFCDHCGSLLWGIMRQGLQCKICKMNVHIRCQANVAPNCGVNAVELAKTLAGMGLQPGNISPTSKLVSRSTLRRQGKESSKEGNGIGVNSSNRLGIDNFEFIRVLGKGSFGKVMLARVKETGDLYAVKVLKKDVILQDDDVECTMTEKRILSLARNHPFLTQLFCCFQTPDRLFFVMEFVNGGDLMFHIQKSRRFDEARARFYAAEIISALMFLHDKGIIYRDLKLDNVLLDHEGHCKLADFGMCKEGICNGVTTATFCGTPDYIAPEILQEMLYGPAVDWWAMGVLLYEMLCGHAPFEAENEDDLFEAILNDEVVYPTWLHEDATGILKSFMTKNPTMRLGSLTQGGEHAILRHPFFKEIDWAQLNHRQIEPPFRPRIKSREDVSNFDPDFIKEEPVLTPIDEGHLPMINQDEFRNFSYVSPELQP

[19] = molecular target: Protein kinase C eta type (Homo sapiens) (UniProt P24723); conditions: at 1 µM
[20] = molecular target: Protein kinase C gamma type (Homo sapiens) (UniProt P05129); conditions: at 0.1 µM;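 also: values are mean percent inhibition of PKC gamma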

Chain of Serine/threonine-protein kinase MRCK beta (Homo sapiens) (Q9Y5S2 whole entry): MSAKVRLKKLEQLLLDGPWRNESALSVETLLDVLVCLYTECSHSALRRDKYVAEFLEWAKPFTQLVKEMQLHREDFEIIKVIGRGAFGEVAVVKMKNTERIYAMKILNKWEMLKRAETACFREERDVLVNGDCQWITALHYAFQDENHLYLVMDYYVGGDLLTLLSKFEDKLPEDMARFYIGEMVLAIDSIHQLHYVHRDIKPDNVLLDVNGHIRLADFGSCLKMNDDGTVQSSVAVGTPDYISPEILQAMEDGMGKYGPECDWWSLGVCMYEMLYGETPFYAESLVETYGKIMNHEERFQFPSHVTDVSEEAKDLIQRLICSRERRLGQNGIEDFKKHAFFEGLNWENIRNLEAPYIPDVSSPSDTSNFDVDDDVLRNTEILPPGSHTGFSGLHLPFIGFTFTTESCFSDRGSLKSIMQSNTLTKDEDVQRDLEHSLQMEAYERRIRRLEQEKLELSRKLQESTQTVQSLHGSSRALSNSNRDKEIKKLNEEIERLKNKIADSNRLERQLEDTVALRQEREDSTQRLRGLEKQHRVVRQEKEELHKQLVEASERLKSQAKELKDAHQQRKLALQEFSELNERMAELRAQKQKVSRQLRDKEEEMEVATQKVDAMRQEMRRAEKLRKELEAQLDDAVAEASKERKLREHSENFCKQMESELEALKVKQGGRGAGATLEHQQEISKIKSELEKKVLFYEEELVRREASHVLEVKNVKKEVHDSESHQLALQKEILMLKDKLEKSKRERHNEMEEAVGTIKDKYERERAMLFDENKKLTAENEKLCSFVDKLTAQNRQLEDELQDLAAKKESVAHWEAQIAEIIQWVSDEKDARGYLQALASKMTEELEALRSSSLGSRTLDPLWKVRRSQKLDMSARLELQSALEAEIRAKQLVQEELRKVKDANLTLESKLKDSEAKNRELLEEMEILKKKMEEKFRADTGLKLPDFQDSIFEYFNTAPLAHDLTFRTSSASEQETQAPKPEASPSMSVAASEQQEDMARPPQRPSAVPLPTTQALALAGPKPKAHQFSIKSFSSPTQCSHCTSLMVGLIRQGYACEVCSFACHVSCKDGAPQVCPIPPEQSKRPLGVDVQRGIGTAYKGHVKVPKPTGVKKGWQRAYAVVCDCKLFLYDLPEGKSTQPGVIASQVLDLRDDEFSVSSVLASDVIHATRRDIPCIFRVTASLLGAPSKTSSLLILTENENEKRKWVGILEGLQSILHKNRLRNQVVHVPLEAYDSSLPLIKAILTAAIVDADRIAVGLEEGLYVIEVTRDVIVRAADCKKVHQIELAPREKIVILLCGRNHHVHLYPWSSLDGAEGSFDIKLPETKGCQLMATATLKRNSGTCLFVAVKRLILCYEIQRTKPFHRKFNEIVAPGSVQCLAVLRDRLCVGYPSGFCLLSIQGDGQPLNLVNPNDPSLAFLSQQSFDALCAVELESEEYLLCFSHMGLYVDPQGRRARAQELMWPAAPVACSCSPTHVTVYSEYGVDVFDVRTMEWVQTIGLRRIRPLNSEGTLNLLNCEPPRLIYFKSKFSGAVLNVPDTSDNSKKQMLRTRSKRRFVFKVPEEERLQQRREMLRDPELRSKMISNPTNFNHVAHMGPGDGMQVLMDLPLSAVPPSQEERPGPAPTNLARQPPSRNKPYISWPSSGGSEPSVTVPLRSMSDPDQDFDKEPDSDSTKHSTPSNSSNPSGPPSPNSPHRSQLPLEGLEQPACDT

Row | SMILES | inhibition [1] [%] | inhibition [2] [%] | inhibition [3] [%] | inhibition [4] [%] | inhibition [5] [%] | inhibition [6] [%] | inhibition [7] [%] | inhibition [8] [%] | inhibition [9] [%] | inhibition [10] [%] | inhibition [11] [%] | inhibition [12] [%] | inhibition [13] [%] | inhibition [14] [%] | inhibition [15] [%] | inhibition [16] [%] | inhibition [17] [%] | inhibition [18] [%] | inhibition [19] [%] | inhibition [20] [%]
1 | COc1cccc(-n2ncc3c(N/N=C/c4ccc(C(=O)NCCN(C)C)cc4)ncnc32)c1 | 2.1 | 7.78 | 2.49 | 8.24 | 3.26 | 8.01 | 1.32 | 4.69 | 4.61 | 20.9 | 2.52 | 2.29 | 11.4 | 1.03 | 9.37 | 1.2 | 6.99 | 2.52 | 0.62 | 26.3
2 | CC1=C(C(=O)Nc2ccc3[nH]ncc3c2)C(c2ccc(F)cc2)N=C(c2ccc(C(F)(F)F)nc2)N1 (stereo not given) | -0.15 | 0.82 | -0.07 | 4.54 | 3.51 | 19.2 | 2.12 | 14.9 | 1.03 | 7.4 | 2.62 | 3.58 | 20.9 | 1.25 | 2.09 | 0.07 | -0.53 | 2.89 | 2.1 | 0.54
3 | Cn1c(-c2nonc2N)nc2cnccc21 | 1.33 | 10.3 | 3.02 | 14.4 | 32.7 | 72.4 | 7.86 | 39.6 | 19.8 | 66.6 | 4.21 | 2.05 | 6.79 | 0.48 | 2.7 | 7.33 | 36.2 | 6.3 | 29.4 | 1.7
4 | O=C(O[C@H]1CN[C@H](C#Cc2cc3ncnc(Nc4ccc5c(ccn5Cc5cc(F)ccc5F)c4)c3s2)C1)N1CCOCC1 | -0.29 | -1.5 | 1.19 | 1.68 | -1.77 | -0.4 | 2.95 | 4.34 | 1.82 | 1.74 | 2.16 | 1.86 | 1.48 | 0.78 | 2.63 | 1.59 | 1.27 | 5.63 | 3.54 | 1.38
5 | COc1c(C(N)=O)cc(-c2ccc(Cl)cc2)cc1-c1ccc(S(N)(=O)=O)cc1 | 5.11 | 4.98 | -0.26 | 2.36 | 2.38 | 3.81 | 3.65 | 5.79 | 3.07 | 4.29 | 1.2 | 3.03 | 4.3 | 0.59 | 1.5 | 0.62 | 3.84 | 1.17 | 5.18 | 1.45
6 | N#Cc1cccc(Nc2ncc(-c3ccccc3)o2)c1 | 0.38 | 2.09 | -1.64 | -0.28 | 1.22 | 2.21 | 1 | 2.71 | -0.53 | 1.42 | 0.43 | 0.96 | 1.68 | -0.44 | 0.37 | 0.7 | 2.96 | 0.23 | 2 | -0.01
7 | COc1cc(N2CCN(C(C)C)CC2)ccc1Nc1nc(Nc2cccc(F)c2C(=O)O)c2cc[nH]c2n1 | -0.32 | 1.08 | -1.28 | 0.34 | 2.89 | 3.87 | 0.48 | 2.67 | 1.22 | 2.81 | 2.24 | 1.49 | 2.03 | 1.38 | 2.23 | -0.07 | 3.07 | 2.71 | 4.16 | 1.77
8 | COc1cc(Nc2ncc(-c3ccccc3)o2)cc(OC)c1 | -6.08 | -1.27 | -0.81 | 0.65 | 2.3 | -0.44 | 2.85 | 2.84 | 2.08 | 3.04 | 1.45 | 1.51 | 1.67 | 1.19 | 1.72 | 0.24 | 2.31 | 4.07 | 6.3 | 0.82
9 | FC(F)(F)CNc1nccc(-c2cnn3ncccc23)n1 | -2.84 | -3.89 | -0.09 | -0.68 | 1.98 | 1.09 | 2.33 | 1.58 | 0.49 | 0.86 | -1.1 | 2.98 | 2.52 | 1.22 | 2.56 | 1.27 | 1.54 | 2.22 | 1.8 | 2
10 | CC1=C(C(=O)Nc2ccc3[nH]nc(C)c3c2)C(c2ccc(C(F)(F)F)cc2)CC(=O)N1 (stereo not given) | 1.9 | 17.1 | 5.5 | 37.4 | 6.02 | 28.8 | 1.31 | 11.5 | 1.6 | 9.4 | 1.14 | 3.3 | 26.6 | 0.72 | 7.98 | -0.41 | -0.53 | 3.4 | 9.11 | 4.48
11 | Cc1ccc(-c2cc3c(NC(=O)C4CC4)ncnc3o2)cc1 | -0.24 | 0.37 | 1.15 | 1.58 | 3.67 | 3.15 | 2.15 | 4.27 | 2.29 | 1.52 | 1.92 | 1.76 | 1.5 | 0.9 | 0.92 | 2.14 | 2.41 | 2.1 | 1.62 | 2.91
12 | CS(=O)(=O)Nc1ccc(-c2cc(-c3ccccc3)cc(C(N)=O)c2N)cc1 | -0.32 | 0.21 | 0.74 | 1.3 | 3.96 | 1.83 | -0.81 | 0.34 | -1.22 | 0.07 | -0.56 | 0.69 | -0.07 | 0.46 | 1.59 | -0.05 | -0.92 | 1.6 | 1.53 | 1.15
13 | CS(=O)(=O)CCNCc1ccc(-c2ccc3ncnc(Nc4ccc(OCc5ccccc5)cc4)c3c2)o1 | -0.82 | -2.61 | 0.05 | 1.22 | 1.86 | 0.66 | 3.06 | 2.56 | 1.52 | 2.62 | 1.7 | 2.17 | 2.45 | 0.5 | 1.49 | 1.41 | 0.21 | 3.12 | 3.6 | 2.13
14 | NS(=O)(=O)c1ccc(N/N=C2\C(=O)Nc3ccc(C(=O)NCc4ccncc4)cc32)cc1 | 0.07 | 3.72 | -0.38 | 2.29 | 5.11 | 9.08 | 3.9 | 14.5 | 1.29 | 6.6 | 10.9 | 5.56 | 8.91 | 0.49 | 2.27 | -0.39 | 5.08 | 6.25 | 4.31 | 1.42
15 | COc1cccc(Nc2nccc(-c3cnn4ncccc34)n2)c1 | 0.93 | -0.24 | -1.65 | -1.51 | 1.02 | 4.32 | 1.62 | 10.5 | 2.02 | 3.93 | 2.46 | 1.16 | 6.04 | 6.2 | 43.4 | 0.55 | 5.61 | 2.46 | 7.69 | -1.41
16 | COc1cc(N2CCN(C(C)C)CC2)ccc1Nc1nc(Nc2cccc3ncccc23)c2cc[nH]c2n1 | -0.06 | 4.44 | 0.85 | 4.14 | 0.1 | 1.16 | 1.01 | 2.7 | 0.36 | 2.23 | -0.4 | 0.01 | 0.68 | -0.39 | 1.71 | -0.38 | 2.34 | -2.11 | -3.36 | -0.77
17 | CN(C)CCNC(=O)Nc1ccc(N(C)c2ccnc(Nc3ccc(CS(C)(=O)=O)cc3)n2)cc1 | -0.24 | -0.69 | 1.09 | 2.25 | 3.26 | 3.31 | 3.22 | 4.32 | 1.72 | 1.94 | 2.36 | 2.31 | 5.69 | 1.06 | 1.51 | -0.61 | 0.12 | 5.94 | -2.33 | 2.25
18 | NS(=O)(=O)c1cccc(N/C=C2\C(=O)Nc3ccccc32)c1 | 0.02 | 0.03 | 0.57 | 2.14 | 10.2 | 14.8 | 2.95 | 18.6 | 2.13 | 8 | 4.6 | 2.79 | 1.62 | 0.98 | 2.84 | -0.22 | 2.02 | 1.78 | 3.72 | 0.43
19 | CN(c1ccc(NC(=O)NCCN2CCOCC2)cc1)c1ccnc(Nc2ccc(CS(C)(=O)=O)cc2)n1 | -0.04 | 2.59 | 0.01 | 0.6 | 3.04 | 3.65 | 2.62 | 3.19 | 1.53 | 1.23 | 0.31 | 1.27 | 4.06 | -0.51 | -0.33 | 0.46 | 1.54 | 4.71 | 5.63 | 2.51
